# Measurements taken from PubChem BioAssay (EPA / NIEHS).
# Records with an inconclusive call do not appear. Calls of active or inactive are those of the source. The calls were made as follows: active = hit-call score of the fitted dose curve at least 0.9, where 1 is the maximum; inconclusive = response in the unintended direction; inactive = score below 0.9.
# Biological target: human CYP2C9, CYP2C9 (gene 1559) (UniProt P11712)
# Assay: NVS_ADME_hCYP2C9: NovaScreen (NVS) CYP450-related Enzyme Activity (ADME) Assay for human CYP2C9 (AID 2283108)
# Experimental: NVS_ADME_hCYP2C9 is a biochemical, single-readout assay that uses extracted gene-proteins from SF9 in a cell-free assay. Measurements were taken 0.75 hour after chemical dosing in a 96-well plate.NVS_ADME_hCYP2C9 is one of one assay component(s) measured or calculated from the NVS_ADME_hCYP2C9 assay. It is designed to make measurements of enzyme activity, a form of enzyme reporter, as detected with fluorescence intensity signals by Fluorescence technology.Data from the assay component NVS_ADME_hCYP2C9 was analyzed into 1 assay endpoint. This assay endpoint, NVS_ADME_hCYP2C9, was analyzed in the positive analysis fitting direction relative to Acetonitrile as the negative control and baseline of activity. Using a type of enzyme reporter, loss-of-signal activity can be used to understand changes in the enzymatic activity as they relate to the gene CYP2C9. Furthermore, this assay endpoint can be referred to as a primary readout, because this assay has produced multiple assay endpoints where this one serves a enzymatic activity function. To generalize the intended target to other relatable targets, this assay endpoint is annotated to the cyp intended target family, where the subfamily is xenobiotic metabolism.
# Binding assays used specific radioligands (tritiated, iodinated) with non-radioactive competitive displacement ligands in agonist or antagonist protocols (as indicated) and various reference compounds and inhibitors to titrate specific binding to receptors and transporters. Most enzyme assays (CYPs, kinases, phosphatases, proteases, HDACs) used recombinant protein and specific substrates (fluorescence mostly, some colorimetric and radioactive) and inhibitors, followed by a biochemical separation of substrate and product. All assays for the biochemical HTS were initially run in duplicate at a single concentration (10 uM for CYP450 assays and 25 uM for all others). […] Each assay was run with positive and negative controls, and concurrent controls on every plate. The follow-up (secondary) screen tested active chemical-pairs in concentration series, as well as a few additional assays not tested in the primary screen, some selected negative inactives, and several cases re-run in the concentration series for confirmatory purposes.
# human CYP2C9, CYP2C9 (gene 1559), sequence (P11712 whole entry, looked up): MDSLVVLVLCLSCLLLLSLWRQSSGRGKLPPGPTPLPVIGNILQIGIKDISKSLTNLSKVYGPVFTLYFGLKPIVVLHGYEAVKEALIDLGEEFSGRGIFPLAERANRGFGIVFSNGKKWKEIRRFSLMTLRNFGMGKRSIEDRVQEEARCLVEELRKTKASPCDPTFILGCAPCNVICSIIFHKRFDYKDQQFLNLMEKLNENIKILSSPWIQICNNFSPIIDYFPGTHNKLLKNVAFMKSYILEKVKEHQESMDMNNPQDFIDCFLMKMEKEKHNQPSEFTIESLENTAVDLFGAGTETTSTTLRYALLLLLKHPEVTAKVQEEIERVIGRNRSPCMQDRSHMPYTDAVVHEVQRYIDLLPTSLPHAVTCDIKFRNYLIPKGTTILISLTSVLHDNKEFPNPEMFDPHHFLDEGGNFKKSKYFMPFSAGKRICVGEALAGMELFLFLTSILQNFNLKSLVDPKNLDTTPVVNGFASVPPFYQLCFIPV
SMILES,AC50,outcome
CCOC(=O)c1ccc(C2CCC(NC[C@H](O)COc3ccc(O)c(NS(C)(=O)=O)c3)CC2)cc1 (some centres not stated),2.14 µM (active),–
O=C(OC[C@H]1O[C@@H](OC(=O)c2cc(O)c(O)c(OC(=O)c3cc(O)c(O)c(O)c3)c2)[C@H](OC(=O)c2cc(O)c(O)c(OC(=O)c3cc(O)c(O)c(O)c3)c2)[C@@H](OC(=O)c2cc(O)c(O)c(OC(=O)c3cc(O)c(O)c(O)c3)c2)[C@@H]1OC(=O)c1cc(O)c(O)c(OC(=O)c2cc(O)c(O)c(O)c2)c1)c1cc(O)c(O)c(OC(=O)c2cc(O)c(O)c(O)c2)c1,3.05 µM (active),–
O=C(O)c1cccc(N(Cc2cccnc2)c2ccc(OC(F)F)c(OC(F)F)c2)c1,6.14 µM (active),–
CCc1cc(SCc2sc(-c3ccc(C(F)(F)F)cc3)nc2CN2CCN(c3ccc(OC)cc3)CC2)ccc1OCC(=O)O,–,inactive
CC(=O)OCCC(C)C,8.59 µM (active),–
Cc1[nH]cnc1C[C@H]1CCc2c(C)c3ccccc3n2C1=O,1.77 µM (active),–
CC(C)c1cccc(C(C)C)c1N1C(=O)c2ccc(O)cc2C1=O,4.78 µM (active),–
O=C(NS(=O)(=O)/C=C/c1ccccc1)c1ccc(F)cc1Cl,6.85 µM (active),–
CCN(C(=O)c1cc(C)cc(OC[C@H](C)Nc2ccncc2)c1)C(C)C,4.5 µM (active),–
CC(C)(O)c1coc(S(=O)(=O)NC(=O)Nc2c3c(cc4c2CCC4)CCC3)c1,13.4 µM (active),–
CCCCCCc1ccc(O)cc1O,10 µM (active),–
Nc1ccc(Nc2ccccc2)cc1,16.1 µM (active),–
Cc1ccc(N)cc1O,5.95 µM (active),–
O=P(OC(CCl)CCl)(OC(CCl)CCl)OC(CCl)CCl,–,inactive
Oc1ccc2c(c1)-c1ccccc1C2,3.72 µM (active),–
COc1ccc(/C=C/S(=O)(=O)NC(=O)c2ccc(C)cc2Cl)cc1,12.7 µM (active),–
CNS(=O)(=O)c1cc(C(=O)N2CCC(CCN3C4CCC3CC(n3c(C)nc5ccccc53)C4)(c3cccc(F)c3)CC2)c(Cl)cc1F (configuration not stated),6.52 µM (active),–
